In the supplement of paper PMC11732987, “Enantioselective OTUD7B fragment discovery through chemoproteomics screening and high-throughput optimisation” (Communications Chemistry, 2025):

Key:
Experiment in all cases: log2 ratio of Biotin-Ahx-Ub-VS probe labelling (fragment/DMSO); higher = less target engagement (more negative = stronger competition), active = hit call of the paper (q ≤ 0.05, log2 ratio ≤ -1)
Settings in all cases: compound concentration: 200 uM; treatment time: 3 h
UniProt O00507 = molecular target: UniProt O00507
Sequence of UniProt O00507 (O00507 whole entry, the tested form may be a part): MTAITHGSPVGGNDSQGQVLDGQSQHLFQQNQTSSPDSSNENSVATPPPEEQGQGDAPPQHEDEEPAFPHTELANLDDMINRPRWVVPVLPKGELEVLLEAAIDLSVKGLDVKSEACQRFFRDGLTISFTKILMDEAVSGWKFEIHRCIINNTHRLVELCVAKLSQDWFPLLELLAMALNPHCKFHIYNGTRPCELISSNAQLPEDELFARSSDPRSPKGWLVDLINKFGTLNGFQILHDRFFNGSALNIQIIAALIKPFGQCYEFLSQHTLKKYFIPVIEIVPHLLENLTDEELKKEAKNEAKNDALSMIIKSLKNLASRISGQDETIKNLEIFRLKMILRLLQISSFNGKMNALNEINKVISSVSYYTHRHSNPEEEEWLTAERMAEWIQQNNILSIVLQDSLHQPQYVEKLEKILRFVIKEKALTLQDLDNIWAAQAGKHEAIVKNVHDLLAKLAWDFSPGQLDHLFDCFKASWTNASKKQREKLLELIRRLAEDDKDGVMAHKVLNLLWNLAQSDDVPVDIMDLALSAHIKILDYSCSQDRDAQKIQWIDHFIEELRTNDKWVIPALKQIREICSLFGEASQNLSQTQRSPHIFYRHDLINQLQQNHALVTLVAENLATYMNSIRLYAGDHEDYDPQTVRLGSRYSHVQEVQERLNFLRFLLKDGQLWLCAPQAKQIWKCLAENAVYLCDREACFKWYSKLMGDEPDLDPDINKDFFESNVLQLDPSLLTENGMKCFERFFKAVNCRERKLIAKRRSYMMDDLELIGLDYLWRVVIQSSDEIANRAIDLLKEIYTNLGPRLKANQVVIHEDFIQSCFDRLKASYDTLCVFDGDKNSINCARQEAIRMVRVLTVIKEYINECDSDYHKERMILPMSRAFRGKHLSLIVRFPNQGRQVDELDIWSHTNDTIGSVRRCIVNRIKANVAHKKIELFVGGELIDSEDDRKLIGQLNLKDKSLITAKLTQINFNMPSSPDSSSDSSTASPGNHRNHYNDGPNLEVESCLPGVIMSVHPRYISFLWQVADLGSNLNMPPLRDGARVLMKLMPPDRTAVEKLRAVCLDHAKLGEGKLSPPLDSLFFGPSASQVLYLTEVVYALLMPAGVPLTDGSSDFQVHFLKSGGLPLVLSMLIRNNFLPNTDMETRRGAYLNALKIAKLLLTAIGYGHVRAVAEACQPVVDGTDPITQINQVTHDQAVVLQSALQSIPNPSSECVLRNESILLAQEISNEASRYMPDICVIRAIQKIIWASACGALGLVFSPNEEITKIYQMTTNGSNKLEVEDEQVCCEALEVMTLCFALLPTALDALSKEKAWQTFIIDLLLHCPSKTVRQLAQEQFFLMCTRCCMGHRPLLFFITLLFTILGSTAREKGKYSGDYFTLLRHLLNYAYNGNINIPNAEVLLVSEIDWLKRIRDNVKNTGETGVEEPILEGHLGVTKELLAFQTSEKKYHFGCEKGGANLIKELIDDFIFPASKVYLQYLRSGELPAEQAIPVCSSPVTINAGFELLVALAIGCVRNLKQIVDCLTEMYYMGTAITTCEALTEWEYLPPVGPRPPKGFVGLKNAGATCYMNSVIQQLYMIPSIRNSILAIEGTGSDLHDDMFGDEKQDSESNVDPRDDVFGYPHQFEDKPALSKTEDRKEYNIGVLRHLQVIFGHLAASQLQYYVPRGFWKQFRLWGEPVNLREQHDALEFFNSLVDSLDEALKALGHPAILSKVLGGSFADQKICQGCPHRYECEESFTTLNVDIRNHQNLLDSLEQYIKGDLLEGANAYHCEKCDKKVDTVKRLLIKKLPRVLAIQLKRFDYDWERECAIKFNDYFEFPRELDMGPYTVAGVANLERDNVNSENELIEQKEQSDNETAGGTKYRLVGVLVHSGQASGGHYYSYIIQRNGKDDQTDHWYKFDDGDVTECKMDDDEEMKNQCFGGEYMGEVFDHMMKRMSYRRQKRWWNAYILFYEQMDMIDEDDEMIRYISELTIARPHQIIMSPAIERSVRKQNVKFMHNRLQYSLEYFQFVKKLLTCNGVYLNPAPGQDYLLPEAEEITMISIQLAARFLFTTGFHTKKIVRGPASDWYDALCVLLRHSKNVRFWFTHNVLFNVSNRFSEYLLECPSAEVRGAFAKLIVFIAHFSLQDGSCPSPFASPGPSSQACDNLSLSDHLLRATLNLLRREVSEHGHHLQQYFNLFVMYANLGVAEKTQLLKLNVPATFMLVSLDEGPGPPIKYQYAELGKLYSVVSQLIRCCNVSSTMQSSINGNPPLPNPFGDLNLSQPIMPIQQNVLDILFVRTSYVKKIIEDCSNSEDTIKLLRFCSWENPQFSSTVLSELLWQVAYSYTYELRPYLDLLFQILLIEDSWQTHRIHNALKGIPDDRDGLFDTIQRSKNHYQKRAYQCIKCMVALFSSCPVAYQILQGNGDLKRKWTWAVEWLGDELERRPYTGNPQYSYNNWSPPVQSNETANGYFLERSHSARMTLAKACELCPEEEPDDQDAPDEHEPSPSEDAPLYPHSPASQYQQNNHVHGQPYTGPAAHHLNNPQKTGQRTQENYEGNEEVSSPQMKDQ
Summary of the method: (§1)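 Triplicate samples of HEK293T lysate, 495 µg each, received fragment at 200 µM or vehicle for 3 h, followed by Biotin-Ahx-Ub-VS (0.5 µM final) for 1 h. After NeutrAvidin enrichment of labelled DUBs and LysC/trypsin digestion, peptides were run by diaPASEF LC-MS/MS. The values are average log2 fragment/vehicle ratios from global-median-normalised Spectronaut label-free quantities, tested by unpaired t-test on proteins having ≥2 unique peptides.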

UniProt P51784 = molecular target: UniProt P51784
Sequence of UniProt P51784 (P51784 whole entry): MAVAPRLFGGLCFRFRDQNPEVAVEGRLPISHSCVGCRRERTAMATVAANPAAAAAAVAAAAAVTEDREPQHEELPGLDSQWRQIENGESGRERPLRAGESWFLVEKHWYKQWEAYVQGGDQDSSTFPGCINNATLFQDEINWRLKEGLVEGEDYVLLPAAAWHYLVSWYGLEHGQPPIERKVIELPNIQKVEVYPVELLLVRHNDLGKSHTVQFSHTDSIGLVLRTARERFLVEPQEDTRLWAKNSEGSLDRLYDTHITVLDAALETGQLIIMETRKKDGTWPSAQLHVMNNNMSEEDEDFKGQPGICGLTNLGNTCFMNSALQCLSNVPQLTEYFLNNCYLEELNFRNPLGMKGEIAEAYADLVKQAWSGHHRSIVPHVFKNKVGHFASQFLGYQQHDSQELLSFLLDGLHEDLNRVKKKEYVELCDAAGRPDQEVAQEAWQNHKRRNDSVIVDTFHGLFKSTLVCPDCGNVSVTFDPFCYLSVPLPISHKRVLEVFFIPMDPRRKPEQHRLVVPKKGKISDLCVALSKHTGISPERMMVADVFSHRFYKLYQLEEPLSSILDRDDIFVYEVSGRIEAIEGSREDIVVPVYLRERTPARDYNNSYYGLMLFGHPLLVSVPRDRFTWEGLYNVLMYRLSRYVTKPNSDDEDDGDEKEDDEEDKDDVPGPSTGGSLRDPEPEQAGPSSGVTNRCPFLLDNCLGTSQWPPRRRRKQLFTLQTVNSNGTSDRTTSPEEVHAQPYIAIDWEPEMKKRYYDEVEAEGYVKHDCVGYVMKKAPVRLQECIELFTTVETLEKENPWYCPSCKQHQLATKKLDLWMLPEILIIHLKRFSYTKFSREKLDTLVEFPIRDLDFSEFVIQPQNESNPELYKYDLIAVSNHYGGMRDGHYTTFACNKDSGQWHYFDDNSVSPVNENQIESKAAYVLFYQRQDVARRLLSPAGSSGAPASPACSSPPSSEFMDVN
Summary of the method: as §1

UniProt Q5T2D3 = molecular target: T1, UniProt Q5T2D3
T1 sequence (whole entry): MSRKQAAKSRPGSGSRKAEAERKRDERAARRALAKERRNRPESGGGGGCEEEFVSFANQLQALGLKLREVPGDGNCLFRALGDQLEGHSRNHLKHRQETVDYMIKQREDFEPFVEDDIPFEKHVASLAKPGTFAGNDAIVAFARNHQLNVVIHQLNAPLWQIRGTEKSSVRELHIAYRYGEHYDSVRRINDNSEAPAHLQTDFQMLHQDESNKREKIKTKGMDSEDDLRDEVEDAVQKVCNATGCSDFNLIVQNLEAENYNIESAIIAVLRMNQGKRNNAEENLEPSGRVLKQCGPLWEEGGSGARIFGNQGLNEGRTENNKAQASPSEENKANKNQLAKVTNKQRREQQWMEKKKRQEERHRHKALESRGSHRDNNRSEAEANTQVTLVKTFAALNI
Summary of the method: as §1

UniProt Q8TE49 = molecular target: T2, UniProt Q8TE49
T2 sequence (whole entry): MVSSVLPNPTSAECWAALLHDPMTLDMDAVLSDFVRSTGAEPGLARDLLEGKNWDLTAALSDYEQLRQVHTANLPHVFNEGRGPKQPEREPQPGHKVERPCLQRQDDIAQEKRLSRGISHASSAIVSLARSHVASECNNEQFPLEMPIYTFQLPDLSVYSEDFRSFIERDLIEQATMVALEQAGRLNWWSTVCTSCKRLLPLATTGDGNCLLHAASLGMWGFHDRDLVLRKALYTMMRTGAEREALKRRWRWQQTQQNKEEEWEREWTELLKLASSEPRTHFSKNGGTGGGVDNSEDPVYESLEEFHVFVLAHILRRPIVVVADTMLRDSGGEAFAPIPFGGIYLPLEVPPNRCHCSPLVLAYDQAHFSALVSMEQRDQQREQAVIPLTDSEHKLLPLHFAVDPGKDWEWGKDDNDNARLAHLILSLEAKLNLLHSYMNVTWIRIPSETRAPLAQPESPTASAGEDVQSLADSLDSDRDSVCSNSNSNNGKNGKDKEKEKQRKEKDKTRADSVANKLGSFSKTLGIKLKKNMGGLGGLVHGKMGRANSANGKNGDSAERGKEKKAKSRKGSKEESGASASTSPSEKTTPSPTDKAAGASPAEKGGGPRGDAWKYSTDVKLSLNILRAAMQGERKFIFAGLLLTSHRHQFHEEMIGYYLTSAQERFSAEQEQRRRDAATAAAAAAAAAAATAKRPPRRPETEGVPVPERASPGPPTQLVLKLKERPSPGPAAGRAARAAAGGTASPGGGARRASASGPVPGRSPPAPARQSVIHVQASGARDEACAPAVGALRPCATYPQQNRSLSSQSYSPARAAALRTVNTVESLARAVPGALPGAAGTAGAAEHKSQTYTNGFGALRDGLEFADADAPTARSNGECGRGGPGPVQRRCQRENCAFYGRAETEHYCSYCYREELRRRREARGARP
Summary of the method: as §1

UniProt Q9P2H5 = molecular target: T3, UniProt Q9P2H5
T3 sequence (whole entry): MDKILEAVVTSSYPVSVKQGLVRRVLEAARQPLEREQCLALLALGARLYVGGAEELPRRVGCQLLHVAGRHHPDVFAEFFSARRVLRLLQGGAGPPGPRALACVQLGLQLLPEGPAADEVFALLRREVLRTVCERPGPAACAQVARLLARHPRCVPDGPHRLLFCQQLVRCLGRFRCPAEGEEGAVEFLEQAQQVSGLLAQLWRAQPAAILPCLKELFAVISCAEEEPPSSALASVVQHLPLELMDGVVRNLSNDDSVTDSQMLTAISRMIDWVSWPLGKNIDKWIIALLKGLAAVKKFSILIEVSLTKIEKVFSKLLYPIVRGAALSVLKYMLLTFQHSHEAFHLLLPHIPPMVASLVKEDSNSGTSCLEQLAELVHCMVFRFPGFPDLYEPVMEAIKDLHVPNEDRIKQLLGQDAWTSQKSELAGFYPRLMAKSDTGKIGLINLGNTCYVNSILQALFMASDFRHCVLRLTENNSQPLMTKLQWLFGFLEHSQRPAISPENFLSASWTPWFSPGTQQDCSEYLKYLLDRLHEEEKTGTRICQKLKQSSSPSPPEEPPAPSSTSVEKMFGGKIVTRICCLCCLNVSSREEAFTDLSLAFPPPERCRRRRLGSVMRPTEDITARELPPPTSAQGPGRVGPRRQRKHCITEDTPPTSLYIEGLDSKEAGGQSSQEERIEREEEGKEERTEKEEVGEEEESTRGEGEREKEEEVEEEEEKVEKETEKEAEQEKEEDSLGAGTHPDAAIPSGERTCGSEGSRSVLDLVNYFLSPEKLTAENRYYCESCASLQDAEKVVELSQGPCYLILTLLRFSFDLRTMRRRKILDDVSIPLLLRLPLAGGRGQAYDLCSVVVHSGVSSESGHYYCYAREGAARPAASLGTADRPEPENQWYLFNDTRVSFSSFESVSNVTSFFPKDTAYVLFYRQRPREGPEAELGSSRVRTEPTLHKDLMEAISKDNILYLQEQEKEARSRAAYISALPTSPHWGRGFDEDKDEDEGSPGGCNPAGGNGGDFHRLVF
Summary of the method: as §1

UniProt Q9UGI0 = molecular target: T4, UniProt Q9UGI0
T4 sequence (whole entry): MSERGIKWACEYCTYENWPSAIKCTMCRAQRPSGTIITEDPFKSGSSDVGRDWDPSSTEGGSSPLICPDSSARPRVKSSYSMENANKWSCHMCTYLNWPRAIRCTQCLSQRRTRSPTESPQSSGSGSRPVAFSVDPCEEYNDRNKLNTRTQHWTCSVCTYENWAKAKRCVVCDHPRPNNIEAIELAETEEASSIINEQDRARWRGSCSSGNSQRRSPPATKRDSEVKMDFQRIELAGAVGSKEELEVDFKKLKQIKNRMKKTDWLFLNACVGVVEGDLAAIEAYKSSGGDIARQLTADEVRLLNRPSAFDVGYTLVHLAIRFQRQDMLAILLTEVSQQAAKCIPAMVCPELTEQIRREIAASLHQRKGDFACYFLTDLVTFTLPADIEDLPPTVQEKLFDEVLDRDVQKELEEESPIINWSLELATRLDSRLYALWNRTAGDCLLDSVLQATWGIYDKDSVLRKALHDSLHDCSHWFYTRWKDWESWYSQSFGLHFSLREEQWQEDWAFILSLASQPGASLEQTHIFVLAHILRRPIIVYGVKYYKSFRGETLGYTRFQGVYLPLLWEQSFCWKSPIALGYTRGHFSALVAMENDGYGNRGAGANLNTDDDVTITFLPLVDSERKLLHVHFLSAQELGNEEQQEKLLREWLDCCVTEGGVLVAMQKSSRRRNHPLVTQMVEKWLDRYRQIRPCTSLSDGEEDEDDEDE
Summary of the method: as §1

YOD1 = molecular target: T5, YOD1 (UniProt Q5VVQ6)
T5 sequence (whole entry): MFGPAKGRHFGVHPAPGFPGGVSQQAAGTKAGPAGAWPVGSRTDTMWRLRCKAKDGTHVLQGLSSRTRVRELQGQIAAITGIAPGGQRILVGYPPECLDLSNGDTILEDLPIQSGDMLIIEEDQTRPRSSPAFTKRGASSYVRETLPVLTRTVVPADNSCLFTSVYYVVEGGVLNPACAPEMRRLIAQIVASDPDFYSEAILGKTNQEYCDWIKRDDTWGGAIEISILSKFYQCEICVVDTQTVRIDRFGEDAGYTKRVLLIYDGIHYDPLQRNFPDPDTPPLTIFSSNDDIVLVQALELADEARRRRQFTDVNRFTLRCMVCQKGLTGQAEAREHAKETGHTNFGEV
Summary of the method: as §1

Measured: log2 ratio of Biotin-Ahx-Ub-VS probe labelling

Cc1ccc(C(=O)NCCNC(=O)CCl)cc1
inactive: UniProt O00507 -0.256 | UniProt P51784 0.00304 | UniProt Q5T2D3 -0.199 | UniProt Q8TE49 -0.373 | UniProt Q9P2H5 -0.35 | UniProt Q9UGI0 -0.456 | YOD1 -0.0895

Cc1ccn2cc(CNC(=O)CCl)nc2c1.Cl
inactive: UniProt O00507 0.237 | UniProt P51784 -0.0387 | UniProt Q5T2D3 -0.599 | UniProt Q8TE49 -0.359 | UniProt Q9P2H5 -0.141 | UniProt Q9UGI0 -0.262 | YOD1 0.0926

O=C(CCl)N1CCCC2CCCCC21 (stereo unspecified)
inactive: UniProt O00507 -0.0343 | UniProt P51784 0.035 | UniProt Q5T2D3 -0.0557 | UniProt Q8TE49 -0.126 | UniProt Q9P2H5 -0.193 | UniProt Q9UGI0 -0.134 | YOD1 0.0864

CC1Cc2ccccc2N1C(=O)CCl (stereo unspecified)
inactive: UniProt O00507 -0.438 | UniProt P51784 -0.254 | UniProt Q5T2D3 -0.151 | UniProt Q8TE49 -0.28 | UniProt Q9P2H5 -0.127 | UniProt Q9UGI0 -0.604 | YOD1 -0.114

Cc1cccc(NC(=O)CCl)c1C
inactive: UniProt O00507 -0.281 | UniProt P51784 -0.431 | UniProt Q5T2D3 -0.156 | UniProt Q8TE49 -0.703 | UniProt Q9P2H5 -0.325 | UniProt Q9UGI0 -0.414 | YOD1 -0.291

O=C(CCl)Nc1cccc(NC(=O)c2ccccc2)c1
inactive: UniProt O00507 0.236 | UniProt P51784 0.295 | UniProt Q5T2D3 0.263 | UniProt Q8TE49 -0.0536 | UniProt Q9P2H5 -0.23 | UniProt Q9UGI0 0.0168 | YOD1 0.288

O=C(CCl)NCCc1ccc(F)cc1
inactive: UniProt O00507 -0.114 | UniProt P51784 0.00457 | UniProt Q5T2D3 0.0738 | UniProt Q8TE49 -0.0633 | UniProt Q9P2H5 0.297 | UniProt Q9UGI0 -0.491 | YOD1 0.0794

CN(C)C(=O)c1ccc(NC(=O)CCl)cc1
inactive: UniProt O00507 0.0581 | UniProt P51784 -0.0219 | UniProt Q5T2D3 0.0298 | UniProt Q8TE49 0.182 | UniProt Q9P2H5 0.102 | UniProt Q9UGI0 -0.97 | YOD1 0.0572

Cc1ccc(-c2nnc(C)[nH]2)c(NC(=O)CCl)c1
inactive: UniProt O00507 -0.0161 | UniProt P51784 0.126 | UniProt Q5T2D3 -0.148 | UniProt Q8TE49 -0.185 | UniProt Q9P2H5 0.245 | UniProt Q9UGI0 -0.97 | YOD1 -0.102

COc1cc(Cl)c(C)cc1NC(=O)CCl
inactive: UniProt O00507 -0.429 | UniProt P51784 -0.107 | UniProt Q5T2D3 -0.258 | UniProt Q8TE49 -0.622 | UniProt Q9P2H5 -0.319 | YOD1 -0.11
active: UniProt Q9UGI0 -1.23

Cl.O=C(CCl)N1CC(c2ccc(Br)cn2)C1
inactive: UniProt O00507 -0.573 | UniProt P51784 -0.0636 | UniProt Q5T2D3 -0.282 | UniProt Q8TE49 -0.974 | UniProt Q9P2H5 -0.175 | UniProt Q9UGI0 -0.897 | YOD1 -0.229

O=C(CCl)Nc1cc(Cl)ccc1C(=O)O
inactive: UniProt O00507 0.337 | UniProt P51784 0.177 | UniProt Q5T2D3 -0.138 | UniProt Q8TE49 -0.2 | UniProt Q9P2H5 -0.258 | UniProt Q9UGI0 -0.128 | YOD1 0.233

O=C(CCl)Nc1cccc2ncccc12
active: UniProt Q9UGI0 -1.64
inactive: UniProt O00507 0.145 | UniProt P51784 0.265 | UniProt Q5T2D3 -0.164 | UniProt Q8TE49 -0.784 | UniProt Q9P2H5 -0.437 | YOD1 0.469

O=C(CCl)NCc1cccc(N2CCCC2=O)c1
inactive: UniProt O00507 -0.0239 | UniProt P51784 0.0359 | UniProt Q5T2D3 0.0544 | UniProt Q8TE49 -0.351 | UniProt Q9P2H5 0.0802 | UniProt Q9UGI0 -0.491 | YOD1 0.144

Cc1cc(Cl)ccc1NC(=O)CCl
inactive: UniProt O00507 0.519 | UniProt P51784 -0.115 | UniProt Q5T2D3 -0.142 | UniProt Q8TE49 -0.396 | UniProt Q9P2H5 -0.193 | UniProt Q9UGI0 -0.477 | YOD1 -0.175

O=C(CCl)Nc1ccc(Cl)c(F)c1
active: UniProt Q9UGI0 -1.27
inactive: UniProt O00507 -0.588 | UniProt P51784 -0.219 | UniProt Q5T2D3 -0.339 | UniProt Q8TE49 -0.571 | UniProt Q9P2H5 -0.0638 | YOD1 -0.313

Cl.O=C(CCl)N1CCn2ncc(O)c2C1
inactive: UniProt O00507 -0.112 | UniProt P51784 -0.0869 | UniProt Q5T2D3 -0.448 | UniProt Q9P2H5 -0.541 | YOD1 -0.272
active: UniProt Q8TE49 -2.17 | UniProt Q9UGI0 -1.92

Cl.Cn1ncc2c1CCCC2NC(=O)CCl (stereo unspecified)
inactive: UniProt O00507 -0.0339 | UniProt P51784 -0.154 | UniProt Q5T2D3 -0.121 | UniProt Q9P2H5 -0.276 | UniProt Q9UGI0 0.0166 | YOD1 -0.109
active: UniProt Q8TE49 -3.69
